# Experimental data taken from the supplement of paper PMC7057948, “A genome-wide approach for identification and characterisation of metabolite-inducible systems” (Nature Communications, 2020).
# Key:
# Test in all cases: relative induction of RFP reporter vs primary effector (background-corrected); higher = stronger activation of the biosensor
# Settings in all cases: inducer concentration 5 mM; 6 h; Cupriavidus necator H16; minimal medium + 0.4% gluconate
# [1] = tested on: AcoR/P_H16_RS19445 acetoin biosensor (pEH052)
# Method: (§1)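 C. necator H16 strains, each carrying one of 21 transcription factor/inducible promoter–mRFP biosensor plasmids, were grown in minimal medium in 96-well plates (robotic platform). Each was exposed to 46 structurally or metabolically related compounds at 5 mM at 30 °C. OD-normalised RFP fluorescence was read 6 h later and expressed as relative induction (%) = 100 × (FL compound − FL uninduced)/(FL primary inducer − FL uninduced); mean of n=4.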
# [2] = tested on: AraC/P_araBAD L-arabinose biosensor (pEH176)
# Method: as §1
# [3] = tested on: BenM/P_H16_RS09790 benzoate biosensor (pEH148)
# Method: as §1
# [4] = tested on: FdsR/P_H16_RS03165 formate biosensor (pEH134)
# Method: as §1
# [5] = tested on: GabR/P_H16_RS23655 GABA biosensor (pEH256)
# Method: as §1
# [6] = tested on: HpdR/P_H16_RS18295 3-hydroxypropanoate biosensor (pEH010)
# Method: as §1
# [7] = tested on: KynR/P_H16_RS14030 L-kynurenine biosensor (pEH136)
# Method: as §1
# [8] = tested on: NahR/P_H16_RS08125 salicylate biosensor (pEH042)
# Method: as §1
# [9] = tested on: OapR/P_H16_RS01330 beta-alanine biosensor (pEH147)
# Method: as §1
# [10] = tested on: PcaQ/P_H16_RS30145 3,4-dihydroxybenzoate biosensor (pEH161)
# Method: as §1
# [11] = tested on: PhgR/P_H16_RS05530 phenylglyoxylate biosensor (pEH155)
# Method: as §1
# [12] = tested on: PhhR/P_H16_RS18365 L-phenylalanine biosensor (pEH137)
# Method: as §1
# [13] = tested on: SauR/P_H16_RS13695 sulfonatoacetate biosensor (pEH157)
# Method: as §1
# [14] = tested on: TtdR/P_H16_RS10665 tartrate biosensor (pEH083)
# Method: as §1
# [15] = tested on: XdhR/P_H16_RS05055 xanthine biosensor (pEH154)
# Method: as §1
# [16] = tested on: heterologous inducible system pEH002 (rhamnose/acrylate/cumate/itaconate set)
# Method: as §1
# [17] = tested on: heterologous inducible system pEH020 (rhamnose/acrylate/cumate/itaconate set)
# Method: as §1
# [18] = tested on: heterologous inducible system pEH040 (rhamnose/acrylate/cumate/itaconate set)
# Method: as §1
# [19] = tested on: heterologous inducible system pEH086 (rhamnose/acrylate/cumate/itaconate set)
# Method: as §1
# [20] = tested on: BadR/P_H16_RS27200 cyclohexanecarboxylate biosensor (pEH159)
# Method: as §1
# 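Note: RFP excited at 585 nm with emission read at 620 nm, culture medium blanks subtracted from fluorescence and absorbance prior to normalisation.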
Structure (SMILES),relative induction of RFP reporter [1] [%],relative induction of RFP reporter [2] [%],relative induction of RFP reporter [3] [%],relative induction of RFP reporter [4] [%],relative induction of RFP reporter [5] [%],relative induction of RFP reporter [6] [%],relative induction of RFP reporter [7] [%],relative induction of RFP reporter [8] [%],relative induction of RFP reporter [9] [%],relative induction of RFP reporter [10] [%],relative induction of RFP reporter [11] [%],relative induction of RFP reporter [12] [%],relative induction of RFP reporter [13] [%],relative induction of RFP reporter [14] [%],relative induction of RFP reporter [15] [%],relative induction of RFP reporter [16] [%],relative induction of RFP reporter [17] [%],relative induction of RFP reporter [18] [%],relative induction of RFP reporter [19] [%],relative induction of RFP reporter [20] [%]
OC[C@@H](O)[C@@H](O)[C@H](O)[C@H](O)CO [D-mannitol],4.32,-0.00626,0.00493,-0.914,-0.506,-0.0887,0.488,0.0228,-0.205,0.0552,-0.267,0.344,0.0255,0.195,-0.267,-0.000622,-0.0264,0.166,0.0103,–
C[C@@H](O)C(=O)O [D-lactate],-2.25,-0.0311,-0.0413,-1.67,-2.02,-0.134,0.0968,-0.00031,-0.533,-0.113,-0.587,-0.462,0.0141,0.347,-0.947,0.0109,-0.802,-1.93,0.366,–
O=C(O)[C@@H](O)[C@@H](O)[C@H](O)[C@@H](O)C(=O)O [glucarate],16.6,-0.00794,0.00581,-1.03,0.559,0.059,0.0265,0.0258,0.058,0.00441,-0.232,-0.08,-0.0162,-0.0655,0.202,0.0271,0.067,0.131,0.127,-0.576
O=C(O)CNC(=O)c1ccccc1 [N-benzoylglycine],-2.37,-0.0115,21.2,40.1,-0.301,-0.376,0.0257,0.0182,-1.12,-0.215,-0.146,-0.604,-0.018,-0.285,-0.852,-0.00397,-2.44,-1.84,-0.117,–
CC(=O)CCC(=O)O [levulinic acid],-2.12,0.00636,-0.0388,-11.8,-2.89,-0.37,-0.594,-0.0149,-1.91,-0.265,-0.187,-0.623,-0.0306,1.16,-0.941,0.0157,-1.82,-1.61,-0.139,0.15
Oc1cccc(O)c1 [resorcinol],1.11,-0.0083,0.0215,3.2,-1.35,-0.13,-0.206,0.04,-1.51,-0.109,0.115,0.365,0.0138,1.74,-0.161,-0.00943,-0.947,0.407,-0.0428,–
NCC(=O)O [glycine],-0.038,-0.0181,0.0164,-5.21,0.401,-0.178,0.211,0.0163,-0.454,0.00408,-0.415,-0.384,0.0965,0.812,-0.0501,0.0153,-0.252,0.354,0.274,–
O=C(O)c1cccnc1 [nicotinate],-2.26,0.00152,1.95,113,-1.65,0.0215,-0.289,0.0131,-0.669,-0.0619,-0.587,-0.498,0.0909,-0.44,0.0721,0.0144,-1.31,-1.49,0.0778,–
